Measurements as given in PubChem BioAssay (NCI).
The panel holds about 79,000 compounds, 15% with a hit somewhere; the sample as a whole holds those more often. Unmarked numbers belong to inactive results. Activity calls are given as the source filed them. Rule as the data show it: active = growth inhibition above about 70%; inactive = the rest. Where a SMILES comes first, the peptide text is derived from it. The star is where a group is joined. Cbz = O=C(OCc1ccccc1)*

Key:
[1] = NCI Yeast Anticancer Drug Screen. Data for the rad50 strain (AID 155);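 also: 0% = growth of vehicle-only cultures of the same strain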; conditions: S. cerevisiae rad50 strain growth inhibition; at 50.0 µM; hits give high values
Procedure, shortened: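 Readout: growth inhibition relative to vehicle-treated cultures. Compound exposure was carried out in a genetically defined yeast strain deficient in DNA damage repair.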

[2] = NCI Yeast Anticancer Drug Screen. Data for the mec2-1 strain (AID 157); conditions: S. cerevisiae mec2-1 strain, at 50.0 µM, hits give high values
Procedure, shortened: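 Using mec2-1 yeast: add compound, measure growth, express inhibition versus vehicle-treated cultures.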

[3] = NCI Yeast Anticancer Drug Screen. Data for the sgs1 mgt1 strain (AID 161);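 also: 0% = growth of cultures given vehicle only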; conditions: S. cerevisiae sgs1 mgt1 strain, at 50.0 µM, hits give high values
Procedure, shortened: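 Percent growth inhibition was derived by comparing compound-exposed mutant yeast with vehicle-exposed cultures. The strain carries alterations in DNA damage repair.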

[4] = NCI Yeast Anticancer Drug Screen. Data for the cln2 rad14 strain (AID 165);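 also: 0% = growth equal to vehicle treated cultures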; conditions: S. cerevisiae cln2 rad14 strain, at 50.0 µM, hits give high values
Procedure, shortened: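 Yeast strain cln2 rad14, bearing defects in cell cycle control and DNA repair, serves as the test system; values reflect growth inhibition compared with vehicle.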

[5] = NCI Yeast Anticancer Drug Screen. Data for the bub3 strain (AID 167); conditions: S. cerevisiae bub3 mutant strain, at 50.0 µM, hits give high values
Procedure, shortened: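 Readout: yeast growth inhibition, expressed relative to vehicle-only wells. The test organism is a mutant strain from a panel with lesions in DNA repair or checkpoint genes.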

[6] = NCI Yeast Anticancer Drug Screen. Data for the mlh1 rad18 strain (AID 175); conditions: S. cerevisiae mlh1 rad18 strain growth inhibition; at 50.0 µM; hits give high values
Procedure, shortened: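 Steps: expose repair-defective yeast to compound; measure growth; express inhibition against vehicle-treated controls.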

| SMILES | growth inhibition [1] | growth inhibition [2] | growth inhibition [3] | growth inhibition [4] [%] | growth inhibition [5] | growth inhibition [6] |
| --- | --- | --- | --- | --- | --- | --- |
| CCOC(=O)CNc1nc(Cl)nc(NCC(=O)OCC)n1 | 3.05% | -4.6% | -0.05% | -43.2 | 28.9% | 1.4% |
| O=c1cc(O)nc(CO)[nH]1 | -4.15% | -5.75% | -41.9% | -14.7 | 3.9% | 2.6% |
| O=C(Nc1ccc(Cl)c(Cl)c1)C1C(=O)N(c2ccc(Cl)c(Cl)c2)C(=O)/C1=N\O (stereo unspecified) | 24.4% | -4.3% | 11.2% | 16.9 | -3.3% | 22.8% |
| CSC1=N[C@H](c2ccccc2)CS1 | 21.9% | -9.85% | 21.7% | -3.1 | 20.2% | 23.4% |
| N=C(N)SCCCN | -1.7% | -14.7% | -3.6% | 2.95 | -36% | 29.1% |
| CCO[C@H]1OC(=O)[C@@H]2C(c3ccc([N+](=O)[O-])cc3)=NO[C@H]12 | -12% | -32.5% | -12.9% | 2.7 | 4.85% | -29.8% |
| CC(c1cccc2ccccc12)/[N+]([O-])=C/c1ccccc1 (stereo unspecified) | -11.6% | -27.9% | -32.7% | 2.1 | -37.4% | -11.7% |
| c1ccc(Sc2cc(Sc3ccccc3)c3cccccc2-3)cc1 | 17.9% | -21.9% | -27.4% | -6.05 | 5.25% | 3.2% |
| Cc1cccc(N2CCN(S(C)(=O)=O)CC2)c1 | 16.6% | 6.85% | 0.3% | 18.4 | 6.75% | 5% |
| O=C1[C@@H]2[C@@H](c3ccccc3)[C@]2(Cl)C(=O)[C@H]2[C@H](c3ccccc3)[C@@]12Cl | 6.9% | 4.15% | 1.1% | 8.75 | 3.8% | 32.8% |
| C1CC2CC1C13OC1C1(CC1)C1OC213 (stereo unspecified) | -4.5% | 11.6% | -40.5% | -28.4 | -20.2% | -45.5% |
| CNc1n[nH]c(-c2ccccc2)n1 | 4.85% | -17.5% | 11.8% | 11.9 | 1.15% | 1.8% |
| CC(=O)Nc1ccc(OC(C)=O)cc1N | -8.9% | -8.15% | 2.9% | -8.95 | 2.95% | 1% |
| CC(C)CCOc1ccc(C(N)=S)c2ccccc12 | 80% (active) | 96.8% (active) | 96.4% (active) | 68.5 | 84% (active) | 95.2% (active) |
| CCOc1ccccc1Nc1nc(C)c(C(=O)CC(=O)C(=O)Nc2ccccc2)s1 | 45.9% | 5.4% | 28.2% | 9.45 | 29.9% | 12.9% |
| COC(=O)N1C(c2ccccc2)(c2ccccc2)CS1(=O)=O | 15.2% | 10.1% | 9.3% | 15.6 | 11.8% | 5.25% |
| CCOC(=O)CSc1nc(N)c2c(-c3ccccc3)c3c(nc2n1)CCCC3 | -23.1% | 11.1% | 10.8% | 33.1 | 21.7% | 17.7% |
| CC1=CC[C@@H](Br)C(C)(C)[C@]12CC[C@]1(C)O[C@@H]1C2 | 3.15% | -33.6% | -12.6% | 2.55 | -23.6% | -13.6% |
| CC1SCCNC1=O (stereo unspecified) | -2.1% | -1.5% | -0.1% | 7.3 | 4% | -16.9% |
| CC1CN=C(c2ccccn2)C(c2ccccn2)=N1 (stereo unspecified) | 4.85% | 6.6% | 14.5% | -1.1 | 17.4% | 10.2% |
| O=C1C2=Cc3ccccc3CCN2c2ccc([N+](=O)[O-])cc21 | -28.9% | 5.35% | -39.4% | -7 | 1.7% | -24.2% |

| SMILES | growth inhibition [1] | growth inhibition [2] | growth inhibition [3] | growth inhibition [4] [%] | growth inhibition [5] | growth inhibition [6] |
| --- | --- | --- | --- | --- | --- | --- |
| COc1ccc(Cc2cc(N=NC(N)=O)c(C)cc2O)cc1 | -7.35% | -5.65% | -2.55% | 1.75 | 3.5% | 4.55% |
| CC(C(=O)O)c1ncnn1-c1ccccc1 (stereo unspecified) | -3.35% | 41% | 6.45% | 4.85 | 10.6% | 2.65% |
| CCOc1cc(/C=N/NC(=O)c2ccccc2NC(=O)c2ccccc2)ccc1OC | -21.6% | 2.35% | 17.8% | -4.1 | 5.4% | 5.7% |
| CN(Cc1ccccc1)C(=O)c1ccccc1C(=O)O | -9.2% | -2.85% | -4.75% | -15.9 | -4.95% | 13.2% |
| c1ccc(C2OC(c3ccccc3)c3ccccc32)cc1 (stereo unspecified) | 7.55% | -6.8% | 12.4% | -2.05 | 24.1% | 12.2% |
| CCN(CC)c1ccc(NC(=S)Nc2cccc(C(F)(F)F)c2)c(C)c1 | 35.9% | 21.6% | 52.2% | 1.9 | 2.45% | 19.2% |
| CCCCOc1ccc2c(c1)CC[C@@H]1[C@@H]2CC[C@]2(C)C(=O)N(CCCC)C(=O)C[C@@H]12 | 5% | -3.25% | 16.4% | -17.1 | 16.5% | 4.2% |
| c1ccc(CCN(CCc2ccccn2)CCc2ccccn2)nc1 | -5.85% | -13.6% | 0.35% | 0.3 | 3% | 18% |
| Cc1nc2ccc(C(F)(F)F)cc2nc1Nc1ccc(Cl)c(Cl)c1 | 20.2% | 27.4% | 47.6% | 15.2 | 6.95% | 34% |
| O=C(O)C(CO)NC(=O)C1CCCN1C(=O)OCc1ccccc1 (stereo not drawn) (Cbz-Pro-Ser-OH; configuration not given here) | -1.95% | -17.8% | -5.7% | -1 | -4.75% | -18% |
| Cc1cc(C)c(NC(=O)Nc2ccccc2F)cc1C | 18.7% | 19.6% | 14.3% | 24.7 | 33.1% | 8.85% |
| C=CCCCC1(c2ccccc2)C(=O)Oc2ccccc21 (stereo unspecified) | 29.6% | 2.55% | -0.55% | 15.6 | 12.8% | -2.75% |
| CS(=O)(=O)c1c(N)c2nc(Cl)cn2c2nc3ccccc3nc12 | -11.4% | -2.1% | -10.3% | -9.15 | -27.1% | -16.5% |
| O=C(C[n+]1ccccc1)NNC(=O)/C(=C/c1ccc2c(c1)OCO2)NC(=O)c1ccccc1 | -5.95% | 3.4% | -13.7% | 21.3 | -3.95% | 10.1% |
| CCCCCCCCCCCCCCCCCCCCCCCCCC | -11.4% | -2.55% | -19.2% | 19.9 | -0.05% | 5.6% |
| O=C(Nc1ccc2[nH]c3c(-c4ccccc4)nccc3c2c1)c1ccccc1[N+](=O)[O-] | 15.8% | -21.2% | -5.3% | 6.65 | -2.75% | 5.35% |
| CC(=O)Nc1c(I)c(C(=O)NC2C(O)OC(CO)C(O)C2O)c(I)c(N(C)C(C)=O)c1I (stereo unspecified) | -27.2% | 4.55% | -14.2% | -21.6 | -21.5% | -38% |
| O=S(=O)(O)c1cccc2ccc(O)cc12 | -4.05% | -4.1% | -2.05% | -36.8 | -11.1% | 43.6% |
| CC(C)(C)OC(=O)NC(Cc1ccc(OC(C)(C)C)cc1)C(=O)N[C@H]1CC[C@H](C(=O)O)C1 (stereo partly specified) | -6.6% | -1.25% | -8% | -7.85 | 11.2% | 10% |
| Clc1cccc(-c2nnc(-c3nn(-c4ccccc4)c4nc5ccccc5nc34)o2)c1 | -16.4% | -31.3% | -47.2% | 6.1 | -17.1% | -10.8% |
